Assay [1] is described as follows: Confirmation and Secondary Assay for Modulators of Hemoglobin Beta Chain Splicing at IVS2 654 locus (AID 910).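 Further: HeLa cells stably carrying EGFP split by mutant beta-globin IVS2-654 intron; per-well total GFP intensity by laser scanning cytometry after 2-day treatment.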 In short, it runs like this: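 Readout: per-well total peak green fluorescence (488 nm ex, 500–520 nm em) from objects 5–250 µm, reflecting correct splicing of an EGFP-654 reporter. Compounds were applied for 2 days at 37 °C to overnight-plated HeLa EGFP-654 cells; controls were DMSO and 500 nM IVS2-654 PNA.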

Assay [2] has as its target ATP-dependent 6-phosphofructokinase (Trypanosoma brucei brucei) (UniProt O15648). As to the kind of experiment: qHTS Assay to Find Inhibitors of T. brucei phosphofructokinase: hit validation (AID 492961).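 Further: luminescence reports ADP formed as PFK phosphorylates fructose-6-phosphate with ATP.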 A digest of the protocol:
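ADP-Glo luminescence read-out of ADP formed by 1.25 nM PFK from 0.1 mM ATP and 0.5 mM F6P (TEA pH 8.0, 45 min, RT). Compounds titrated; activity normalized to no-enzyme and full-enzyme controls.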

The nature of assay [3]: S16 Schwann cell PMP22 intronic element beta-lactamase assay (AID 624044; calls by dose curve; further: nearly all actives have a fitted effect of over 15% in size). In short, it runs like this: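 Beta-lactamase reporter under a PMP22 intronic regulatory element in stable S16 rat Schwann cells; 24 h compound exposure. 460 nm blue signal normalized between DMSO (0%) and potassium clavulanate, with 535 nm FRET tracking viability; curves classed by r2 and response.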

The test system of another assay is ATS189. Nature of the assay: qHTS profiling for inhibitors of Plasmodium falciparum proliferation (AID 504749). Further: nearly all actives have a fitted effect of over 60% in size. Further: potency means the concentration at half of the fitted maximal effect. The conditions noted are these: P. falciparum in erythrocytes, SYBR Green DNA, 72 h; series mostly up to 12.8 µM. In short, it runs like this:
(§1)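 SYBR Green fluorescence of parasite DNA, read after lysis and overnight dark incubation, measured growth over 72 h in erythrocyte culture at 0.3% parasitemia and 2.5% hematocrit. Data normalised to DMSO and 0.29 uM artemisinin, with plate-drift correction.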

A further assay deals with ATS95. Described as above. The conditions noted are these: P. falciparum in erythrocytes, SYBR Green DNA, 72 h; series mostly up to 12.8 µM. In short, it runs like this:
as §1

Another assay has as its system CP203. The assay is described as above. Particulars: P. falciparum in erythrocytes, SYBR Green DNA, 72 h; series mostly up to 12.8 µM. In short, it runs like this: as §1
For another assay, the system named is CP247. The description is as above. Particulars: P. falciparum in erythrocytes, SYBR Green DNA, 72 h; series mostly up to 12.8 µM. In short, it runs like this: as §1
For another assay, the system named is CP250. Described as above. Particulars: P. falciparum in erythrocytes, SYBR Green DNA, 72 h; series mostly up to 12.8 µM. In short, it runs like this:
as §1

For a further assay, the system named is CP260. The description is as above. Particulars: P. falciparum in erythrocytes, SYBR Green DNA, 72 h; series mostly up to 12.8 µM. A digest of the protocol: as §1
In the next assay the test system is CP266. Described as above. The conditions noted are these: P. falciparum in erythrocytes, SYBR Green DNA, 72 h; series mostly up to 12.8 µM. In short, it runs like this:
as §1

Another assay deals with CP297. Described as above. The conditions noted are these: P. falciparum in erythrocytes, SYBR Green DNA, 72 h; series mostly up to 12.8 µM. In short, it runs like this:
as §1

Another assay relates to CP335. Described as above. Particulars: P. falciparum in erythrocytes, SYBR Green DNA, 72 h; series mostly up to 12.8 µM. A digest of the protocol:
as §1

For another assay, the system named is DIV17. The description is as above. Particulars: P. falciparum in erythrocytes, SYBR Green DNA, 72 h; series mostly up to 12.8 µM. In short, it runs like this:
as §1

A further assay deals with Dd2. The description is as above. The conditions noted are these: P. falciparum in erythrocytes, SYBR Green DNA, 72 h; series mostly up to 12.8 µM. A digest of the protocol: as §1
The next assay deals with HB3. The description is as above. Particulars: P. falciparum in erythrocytes, SYBR Green DNA, 72 h; series mostly up to 12.8 µM. A digest of the protocol:
as §1

The test system of the next assay is ICS. The description is as above. Particulars: P. falciparum in erythrocytes, SYBR Green DNA, 72 h; series mostly up to 12.8 µM. In short, it runs like this: as §1
For a further assay, the system named is P93_24. The assay is described as above. The conditions noted are these: P. falciparum in erythrocytes, SYBR Green DNA, 72 h; series mostly up to 12.8 µM. In short, it runs like this: as §1
The subject of a further assay is P94_40. The assay is described as above. The conditions noted are these: P. falciparum in erythrocytes, SYBR Green DNA, 72 h; series mostly up to 12.8 µM. In short, it runs like this:
as §1

The test system of the next assay is TAB113. The assay is described as above. The conditions noted are these: P. falciparum in erythrocytes, SYBR Green DNA, 72 h; series mostly up to 12.8 µM. In short, it runs like this:
as §1

The subject of the next assay is TAB165. The assay is described as above. The conditions noted are these: P. falciparum in erythrocytes, SYBR Green DNA, 72 h; series mostly up to 12.8 µM. In short, it runs like this: as §1

This passage reports Potency and outcome results from PubChem BioAssay (NCATS).

Structures are written as SMILES. Inconclusive results are not listed. The source made the active and inactive calls. Unless noted, the call rests on the fitted dose curve; in most records, active means well fitted curve in the direction sought with a large enough effect; inconclusive means small, poorly fitted or top-dose-only effect, or another doubt; inactive means no such curve, though single readings can be large; an effect the other way counts as inactive or inconclusive.

Chain of ATP-dependent 6-phosphofructokinase (Trypanosoma brucei brucei) (O15648 whole entry, looked up): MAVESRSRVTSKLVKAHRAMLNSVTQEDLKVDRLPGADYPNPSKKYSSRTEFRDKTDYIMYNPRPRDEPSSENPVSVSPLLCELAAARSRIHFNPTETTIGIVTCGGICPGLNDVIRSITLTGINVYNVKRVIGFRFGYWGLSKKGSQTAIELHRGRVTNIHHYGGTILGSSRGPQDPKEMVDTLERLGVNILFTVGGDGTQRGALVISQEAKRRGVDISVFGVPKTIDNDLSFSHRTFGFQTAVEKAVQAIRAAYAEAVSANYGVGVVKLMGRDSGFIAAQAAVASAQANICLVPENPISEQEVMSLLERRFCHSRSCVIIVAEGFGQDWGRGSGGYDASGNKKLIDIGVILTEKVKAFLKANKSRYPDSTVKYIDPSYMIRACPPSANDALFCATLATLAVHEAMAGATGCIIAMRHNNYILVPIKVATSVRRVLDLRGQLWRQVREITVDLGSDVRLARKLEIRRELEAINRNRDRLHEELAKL

Consider `C[C@]12C=CC(=O)C=C1CCC1C2C(O)C[C@]2(C)C1CC[C@]2(O)C(=O)CO` (stereo partly specified), for which the Potency entry (in [1]; in [3]; with ATS189; with ATS95; in the assay with CP203; with CP247) was “inactive” each time. The Potency entry in the assay on CP250, in the assay on CP260, with CP266, in the assay with CP297, in the assay with CP335 and with DIV17 was “inactive” each time. For the same compound, the Potency result in the assay with Dd2, with HB3, with ICS, with P93_24, with P94_40 and with TAB113 was “inactive” throughout. Further, the Potency result with TAB165 was “inactive”. Also, in [2], the compound was called inactive.
For the compound `CN(C)CCc1c[nH]c2ccc(CC3COC(=O)N3)cc12` (stereo unspecified), the Potency entry (in assay [1]; in assay [3]; with ATS189; with ATS95; in the assay on CP203; in the assay on CP247) was “inactive” in each case. Further, the Potency entry in the assay on CP250, in the assay on CP260, with CP297, with CP335, in the assay with DIV17 and in the assay with Dd2 was “inactive” each time. Further, the Potency result in the assay on HB3, in the assay with ICS, with P93_24, in the assay on P94_40, with TAB113 and in the assay with TAB165 was “inactive” throughout. Moreover, the compound was called inactive in [2].
For `COC1C=CO[C@@]2(C)Oc3c(C)c(O)c4c(O)c(c(C=NN5CCN(C)CC5)c(O)c4c3C2=O)NC(=O)/C(C)=C\C=CC(C)C(O)[C@@H](C)C(O)C(C)[C@H](OC(C)=O)C1C` (stereo partly specified), the Potency result in [1] and in [3] was “inactive” in each case. Further, in [2], the compound was classed as inactive. Besides, the Potency was 1580 nM (active) in the assay on ATS189; 2510 nM (active) in the assay on ATS95; 4260 nM (active) in the assay with CP203; 3980 nM (active) with CP247; 6310 nM (active) with CP250; 1410 nM (active) with CP260. Further, the Potency with CP266 was 6750 nM (active); with CP297, 953 nM (active); in the assay on CP335 it was 953 nM (active); with DIV17, 269 nM (active); with Dd2, 251 nM (active); in the assay on HB3 it was 447 nM (active). The Potency was 89.1 nM (active) in the assay on ICS; 251 nM (active) in the assay with P93_24; 282 nM (active) in the assay with P94_40; 316 nM (active) with TAB113; 141 nM (active) with TAB165.
`COc1cccc(-c2nc(NCCc3c[nH]c4ccc(OC)cc34)c3ccccc3n2)c1`: the Potency result in assay [1] is “inactive”.
On to `CC[C@@]12CCCN3CCc4c(n(c5ccccc45)[C@](O)(C(=O)OC)C1)C32` (stereo partly specified), for which the Potency result (in [1]; in the assay with ATS189; with ATS95; in the assay with CP203; in the assay on CP247; with CP250) was “inactive” each time. The Potency result with CP260, in the assay on CP266, in the assay on CP297, in the assay with CP335, in the assay on HB3 and with P93_24 was “inactive” each time. In addition, the Potency entry in the assay with P94_40, in the assay with TAB113 and in the assay on TAB165 was “inactive” in each case. Further, the compound was classed as inactive in [2].
For `CC1(C)SC2C(N3C(=O)C(c4ccccc4)NC3(C)C)C(=O)N2C1C(=O)O` (stereo unspecified), the Potency entry (in assay [1]; in assay [3]; in the assay with ATS189; with ATS95; in the assay on CP203; in the assay with CP247) was “inactive” throughout. Also, the Potency result in the assay with CP250, in the assay on CP260, in the assay with CP266, with CP297, with CP335 and in the assay on DIV17 was “inactive” throughout. Also, the Potency result in the assay on Dd2, in the assay on HB3, with ICS, with P93_24, in the assay on P94_40 and in the assay with TAB113 was “inactive” throughout. Besides, in the assay on TAB165, the Potency entry was “inactive”. Besides, the compound was called inactive in [2].
